Data reported in PubChem BioAssay AID2017 (National Center for Advancing Translational Sciences (NCATS), 2009).
Results filed as inconclusive are left out. Calls of active or inactive are those of the source. Calls follow the shape of the dose curve; as a rule, active = well fitted curve in the direction sought with a large enough effect; inconclusive = small, poorly fitted or top-dose-only effect, or another doubt; inactive = no such curve, though single readings can be large or run the other way.

Tested on: 4-diphosphocytidyl-2-C-methyl-D-erythritol kinase IspE (bacterial, species not stated)
Assay: Confirmatory Assay for Inhibitors of Human Galactokinase (GALK): CDP-Me assay counterscreen
Procedure, shortened: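 Luminescent read-out of ATP remaining (Kinase-Glo Plus) after 1 h at room temperature. Reaction: 0.25 ug/mL CDP-Me kinase, ATP 15 uM, CDP-ME 30 uM, HEPES pH8.0 buffer containing MgCl2, KCl, DTT and BSA.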

CS(=O)(=O)c1ccc2c(c1)sc1nc(=O)c(/C=C3/C=CC(=O)C(O)=C3)c(N)n12
outcome: inactive

NS(=O)(=O)c1ccc(NC(=S)NNC(=O)c2ccc(Br)o2)cc1
outcome: inactive

CC1(C)CC(=O)C2=C(C1)NC(Nc1nc3ccccc3o1)=NC21CCCC1
outcome: inactive

O=C1C=CC2=C3c4cc(O)c(O)cc4CC3(O)COC2=C1O (stereo unspecified)
outcome: inactive

O=C1C(Cl)=C(N2CCC(C(=O)O)CC2)C(=O)c2ccccc21
outcome: inactive

Cc1ccc(C)c(CN2C(=O)CSc3ccc(C(=O)NCCN4CCOCC4)cc32)c1
outcome: inactive

CCOc1cc(/C=C2/C(=N)N3C(=NC2=O)SN=C3S(C)(=O)=O)ccc1OS(=O)(=O)c1ccccc1
outcome: inactive

N#C/C(=C\c1coc2ccc(O)cc2c1=O)C(=O)Nc1nc2ccccc2s1
outcome: inactive

O=C1ON=C(c2ccccc2)/C1=C/c1ccc(O)c(O)c1
outcome: inactive

S=c1[nH]nc(Cc2sc(-c3ccccc3)nc2-c2ccccc2)o1
outcome: inactive

O=C1C=C(N(CCO)Cc2ccccc2)c2ccccc2C1=O
outcome: inactive

COc1ccc(-n2nnc3c(=O)n(CC(=O)N4CCC(C)CC4)cnc32)cc1
outcome: inactive

O=C1C(C2=C(O)c3ccccc3C2=O)=Nc2ccccc21
outcome: inactive

CCOC(=O)C1(Cc2cccc(F)c2)CCN(C(=O)COC)CC1
outcome: inactive

Cc1snc(S(=O)(=O)/C(C#N)=N/Nc2ccc(C(F)(F)F)cc2)c1C#N
outcome: inactive

COCc1cc(CN2CCCC2)c(O)c2ncccc12
outcome: inactive

CCS(=O)(=O)C1=NSC2=NC(=O)/C(=C\c3ccc(OS(=O)(=O)c4ccccc4)cc3)C(=N)N21
outcome: inactive

CCOc1cc(/C=C2\C(=O)ON=C2c2ccccc2)cc(Br)c1O
outcome: inactive

O=S(=O)(NCc1cccs1)c1ccc(Br)s1
outcome: inactive

CCS(=O)(=O)C1=NN2C(=N)/C(=C\c3ccc(OS(=O)(=O)c4ccccc4)cc3)C(=O)N=C2S1
outcome: inactive

CC(=O)c1ccc(NC(=S)Nc2cccc3cnccc23)cc1
outcome: inactive

Cc1ccc(S(=O)(=O)/N=C2/NC(=O)/C(=C\c3cc(Br)cc(Br)c3O)S2)cc1
outcome: inactive

CC(C)OC(=O)C(C(=O)C(F)(F)F)c1cc(NS(=O)(=O)c2ccc3ccccc3c2)c2ccccc2c1O (stereo unspecified)
outcome: inactive

COc1ccc(C/C(O)=C(\C#N)c2nc3ccccc3s2)cc1
outcome: inactive

O=C1/C(=C\c2cc(Cl)c(O)c(Cl)c2)SC(=S)N1Cc1ccccc1
outcome: inactive

COc1ccc2cc(C(N)=O)c(=Nc3ccc(C)cc3)oc2c1
outcome: inactive
